# Assay results taken from the supplement of paper PMC8975748.
# Counter-ions that a name gives are not always drawn.
# Tested on: Saccharomyces cerevisiae BY4741 SeMeCo community
# Assay: z-score of subpopulation abundance vs DMSO median, subpopulation auxotrophic for HLUM; higher = larger share of this subpopulation than in DMSO controls
# Conditions: 10 µM; 24 h; SM minimal medium; subpopulation (auxotrophy): HLUM
# Method: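 Fluorescent four-plasmid SeMeCo (self-establishing metabolically cooperating S. cerevisiae BY4741 community; plasmids pH-mRuby2, pL-mWasabi, pU-eCFP, pM-TagRFP657) was grown 24 h in minimal SM medium with each Selleck FDA-approved drug at 10 µM in 384-well plates. Cells were fixed and imaged by high-content confocal microscopy. For each auxotrophic subpopulation (and the prototroph), a z-score gives the deviation from the DMSO vehicle-control population median.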
row,SMILES,z-score of subpopulation abundance
1,CC1(C)S[C@@H]2[C@H](NC(=O)Cc3ccccc3)C(=O)N2[C@H]1C(=O)O [Benzylpenicillin potassium],0.88
2,COc1ccc2c3c1O[C@H]1C[C@@H](O)C=C[C@@]31CCN(C)C2 [Galanthamine HBr],-0.98
3,COc1cc2c(cc1OC)[C@@H]1Cc3ccc(OC)c(OC)c3CN1CC2 [Rotundine],0.13
4,O=C1c2cccc3c2[C@H](CCC3)CN1[C@@H]1CN2CCC1CC2 [Palonosetron],-0.4
5,COCCOC(=O)C1=C(C)NC(C)=C(C(=O)OC/C=C/c2ccccc2)C1c1cccc([N+](=O)[O-])c1 (stereo not given) [Cilnidipine],-0.48
6,CCCN(CCC)CCc1cccc2c1CC(=O)N2 [Ropinirole HCl],0.64
7,Cc1nc2n(c(=O)c1CCN1CCC(c3noc4cc(F)ccc34)CC1)CCCC2 [Risperidone],-0.21
8,C[C@](N)(Cc1ccc(O)c(O)c1)C(=O)O [Methyldopa],-0.4
9,CCCCC(F)(F)[C@@]1(O)CC[C@H]2[C@@H](CC(=O)[C@@H]2CCCCCCC(=O)O)O1 [Lubiprostone],-0.37
10,Cn1c(=O)c2[nH]cnc2n(C)c1=O [Aminophylline],-0.29
11,CCCCNC(=O)NS(=O)(=O)c1ccc(C)cc1 [Tolbutamide],0.19
12,CN(Cc1ccc(C(C)(C)C)cc1)Cc1cccc2ccccc12 [Butenafine HCl],0.01
13,CO/N=C(\C(=O)N[C@@H]1C(=O)N2C(C(=O)O)=C(CSC(=O)c3ccco3)CS[C@H]12)c1csc(N)n1 [Ceftiofur],0.07
14,C[N+]1(C)CCC(=C(c2ccccc2)c2ccccc2)CC1 [Diphemanil Methylsulfate],-0.18
15,CN[C@@H]1[C@@H](O)[C@@H](O[C@@H]2[C@@H](O)[C@H](O[C@H]3O[C@H](CN)[C@@H](O)[C@H](O)[C@H]3O)[C@@H](N)C[C@H]2NC(=O)[C@@H](O)CN)OC[C@]1(C)O [Isepamicin Sulphate],-0.09
16,Cc1nc(NC(=O)N2CCC[C@H]2C(N)=O)sc1-c1ccnc(C(C)(C)C(F)(F)F)c1 [Alpelisib (BYL719)],-0.78
17,CCN(CC)CCOc1ccc2c(c1)C(=O)c1cc(OCCN(CC)CC)ccc1-2 [Tilorone dihydrochloride],-0.11
18,COc1ccc(C(C)=O)c(O)c1 [Paeonol],0.01
19,CC(=O)OC1CC2(C)C(CC(O)C3C4(C)CCC(O)C(C)C4CCC32C)C1=C(CCC=C(C)C)C(=O)O (stereo not given) [Fusidine],0.71
20,Cc1ccc(Sc2ccccc2N2CCNCC2)c(C)c1 [Vortioxetine],-0.06

row,SMILES,z-score of subpopulation abundance
1,CO[C@H]1C[C@@H]2CC[C@@H](C)[C@@](O)(O2)C(=O)C(=O)N2CCCC[C@H]2C(=O)O[C@H]([C@H](C)C[C@@H]2CC[C@@H](OC(=O)C(C)(CO)CO)[C@H](OC)C2)CC(=O)[C@H](C)/C=C(\C)[C@@H](O)[C@@H](OC)C(=O)[C@H](C)C[C@H](C)/C=C/C=C/C=C/1C,31.6
2,CC1(C)S[C@@H]2[C@H](NC(=O)[C@H](N)c3ccc(O)cc3)C(=O)N2[C@H]1C(=O)O [Amoxicillin trihydrate],-0.21
3,OCCN(CCO)c1nc(N2CCCCC2)c2nc(N(CCO)CCO)nc(N3CCCCC3)c2n1 [Dipyridamole],-1.34
4,C(=C\c1ccccc1)/CN1CCN(C(c2ccccc2)c2ccccc2)CC1 [Cinnarizine],0.66
5,CCC(=O)c1c(O)cc(O)cc1O [Flopropione],-0.26
6,NC(=O)c1cn(Cc2c(F)cccc2F)nn1 [Rufinamide],0.29
7,C=C1c2cccc(O)c2C(O)=C2C(=O)[C@]3(O)C(O)=C(C(N)=O)C(=O)[C@@H](N(C)C)[C@@H]3[C@@H](O)[C@H]12 [Methacycline HCl],-0.19
8,C[C@@H](O)[C@H]1C(=O)N2C(C(=O)OCOC(=O)C(C)(C)C)=C(SC3CN(C4=NCCS4)C3)[C@H](C)[C@H]12 [Tebipenem Pivoxil],-0.74
9,CC1(C)S[C@@H]2[C@H](NC(=O)[C@H](N)c3ccccc3)C(=O)N2[C@H]1C(=O)O [Ampicillin Trihydrate],-0.25
10,C[C@@H](O)[C@H]1C(=O)N2C(C(=O)O)=C(S[C@@H]3CN[C@H](C(=O)N(C)C)C3)[C@H](C)[C@H]12 [Meropenem],-0.68
11,Cc1ccccc1OCC(O)CO (stereo not given) [Mephenesin],-0.28
12,CN1CCN(c2cc3c(cc2F)c(=O)c(C(=O)O)cn3-c2ccc(F)cc2)CC1 [Difloxacin hydrochloride],0.23
13,O=C(CCCN1CCC(O)(c2ccc(Cl)cc2)CC1)c1ccc(F)cc1 [Haloperidol],0.12
14,Cc1ccc(-c2cc(C(F)(F)F)nn2-c2ccc(S(N)(=O)=O)cc2)cc1 [Celecoxib],-0.44
15,CC[C@@]1(O)C(=O)OCc2c1cc1n(c2=O)Cc2cc3cc(O)ccc3nc2-1 [Hydroxy Camptothecine],0.8
16,COc1cc(NS(=O)(=O)c2ccc(N)cc2)ncn1 [Sulfamonomethoxine],0.33
17,COc1ccc([C@@H]2Sc3ccccc3N(CCN(C)C)C(=O)[C@@H]2OC(C)=O)cc1 [Diltiazem HCl],-0.3
18,COc1ccc(-c2nc3cc(C4=NNC(=O)CC4C)ccc3[nH]2)cc1 (stereo not given) [Pimobendan],1.6
19,CCCCCOc1ccc(-c2ccc(-c3ccc(C(=O)N[C@H]4C[C@@H](O)[C@@H](O)NC(=O)[C@@H]5[C@@H](O)[C@@H](C)CN5C(=O)[C@H]([C@@H](C)O)NC(=O)[C@H]([C@H](O)[C@@H](O)c5ccc(O)cc5)NC(=O)[C@@H]5C[C@@H](O)CN5C(=O)[C@H]([C@@H](C)O)NC4=O)cc3)cc2)cc1,76
20,CO[C@H]1C[C@@H]2CC[C@@H](C)[C@@](O)(O2)C(=O)C(=O)N2CCCC[C@H]2C(=O)O[C@H]([C@H](C)C[C@@H]2CC[C@@H](OCCO)[C@H](OC)C2)CC(=O)[C@H](C)/C=C(\C)[C@@H](O)[C@@H](OC)C(=O)[C@H](C)C[C@H](C)/C=C/C=C/C=C/1C [Everolimus (RAD001)],24
